Measured values from PubChem BioAssay (EPA / NIEHS).
The source made the active and inactive calls. Rule for the calls: active = hit-call score of the fitted dose curve at least 0.9, where 1 is the maximum; inactive = score below 0.9.

assay: CCTE_Mundy_HCI_Cortical_NOG_BPCount: CCTE's Neurite Outgrowth Assay in rat cortical cells for Branch Point Count, Mundy Lab (AID 2284237);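 for AC50: branch points counted about two days after chemical exposure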
Experimental: CCTE_Mundy_HCI_Cortical_NOG is a multiplexed, cell-based-readout assay that uses rat primary cortical cells with measurements taken at 50.33 hours after chemical dosing in a microplate: 96-well plate.CCTE_Mundy_HCI_Cortical_NOG_BPCount is one of four components of the CCTE_Mundy_HCI_Cortical_NOG assay. It measures neurite outgrowth related to the number of branch points using High Content Imaging of fluorescently labelled markers.[…] Using a type of morphology reporter, loss -of-signal activity can be used to understand developmental effects.
Exposure starts 2 hours post-plating by adding 10 ul of the working solution to 90 ul of media in the wells for a 1/10 dilution. Forty-eight hours after chemical treatment cells are fixed by direct addition of 100 ul of warm (37C) Dulbecco's phosphate buffered saline (DPBS) fixative solution containing 8% paraformaldehyde, 8% sucrose, and 0.1% of 3 mg/ml Hoechst 33342 into each well. Primary antibodies are prepared by dilution in Immunocytochemical Staining Buffer (ISB), 10X Dulbecco's PBS, 0.1% Saponin, 5% Bovine Serum Albumin, 0.5% NaN3 (Sodium Azide) and betaIII-tubulin (rabbit anti-betaIII-tubulin, 1:800) followed by Alexa Fluor-488 secondary (1:500) to label neuronal cell bodies and neurites. A Cellomics ArrayScan VTi HCS Reader is used for automated image acquisition and analysis of neurite outgrowth.

| Structure (SMILES) | AC50 | outcome |
| --- | --- | --- |
| CO/N=C(/C1=NOCCO1)c1ccccc1Oc1ncnc(Oc2ccccc2Cl)c1F | 2.55 µM (active) | – |
| CCOP(=O)(OCC)Oc1nc(Cl)c(Cl)cc1Cl | – | inactive |
| N#CN=C1SCCN1Cc1ccc(Cl)nc1 | – | inactive |
| CS(=O)(=O)c1ccc(C(=O)C2C(=O)CCCC2=O)c([N+](=O)[O-])c1 | – | inactive |
| COP(=O)(OC)O/C(C)=C/C(=O)N(C)C | – | inactive |
| CCSC(=O)N1CCCCCC1 | – | inactive |
| CNC(=O)Oc1cccc2ccccc12 | – | inactive |
| O=C(Nc1ccccc1-c1ccc(Cl)cc1)c1cccnc1Cl | – | inactive |
| CC1(C)C(C=C(Cl)Cl)C1C(=O)OC(C#N)c1cccc(Oc2ccccc2)c1 (stereo not drawn) | – | inactive |
| CN/C(=N\[N+](=O)[O-])NCc1cnc(Cl)s1 | – | inactive |
| Cc1c(COC(=O)[C@@H]2[C@H](/C=C(\Cl)C(F)(F)F)C2(C)C)cccc1-c1ccccc1 | 25.9 µM (active) | – |
| CCN(CC)c1nc(C)cc(OP(=S)(OC)OC)n1 | 90.6 µM (active) | – |
| COC(=O)N(C(=O)N1CO[C@@]2(C(=O)OC)Cc3cc(Cl)ccc3C2=N1)c1ccc(OC(F)(F)F)cc1 | – | inactive |
| CCNC(=O)NC(=O)C(C#N)=NOC | – | inactive |
| C=C(C)CN(CC)c1c([N+](=O)[O-])cc(C(F)(F)F)cc1[N+](=O)[O-] | 50 µM (active) | – |
| COP(=S)(OC)SCn1nnc2ccccc2c1=O | – | inactive |
| CS(=O)(=O)c1cc(C(F)(F)F)ccc1C(=O)c1cnoc1C1CC1 | – | inactive |
| CC(C)(C)C(=O)C(Oc1ccc(Cl)cc1)n1cncn1 (stereo not drawn) | 33.2 µM (active) | – |
